Inconclusive results are not listed. A call without a number means that no potency is given here. Values without a mark were called inactive. Activity calls are given as the source filed them. The call rests on the fitted dose curve; in most records, active means well fitted cell-killing curve with a large enough effect in the repeat runs; inconclusive means weak or mixed curves, or effect the other way; inactive means flat fitted curve, though single readings scatter.

A short description of the assay: cAMP Responsive Elements (CRE) small molecule antagonists, cell-based qHTS assay: qHTS cell viability counter screen (AID 2060913). Further: nearly all actives have a fitted effect of over 40% in size. The following applies: CRE-bla HEK293T viability, CellTiter-Glo luminescence, 5 h; series mostly up to 92.4 µM. The method in brief: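 Cytotoxicity read in the same wells as the CRE-bla HEK293T antagonist assay: after 3 h compound with 0.25 uM NKH477 final and 2 h beta-lactamase substrate, CellTiter-Glo luminescence measured.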
For orientation: qHTS replaces the single test concentration by a dilution series.
In the case of `CC(C)=CC1C(C(=O)OC(C#N)c2cccc(Oc3ccccc3)c2)C1(C)C` (centres undefined), the Potency entry was “inactive”.

With `Cn1cc[n+](C)c1` (tested in a mixture with another compound), the Potency entry is “inactive”.

As for `C=COC(C)=O`, the Potency entry was “inactive”.

Take `NCC1(CC(=O)O)CCCCC1`: the Potency result is “inactive”.

In the case of `N#CC(O)c1ccccc1` (centres undefined), the Potency result was “inactive”.

In the case of `CCN(CC)c1nc(C)cc(OP(=S)(OC)OC)n1`, the Potency result is “inactive”.

Take `Oc1c(Cl)cccc1Cl`: the Potency result was “inactive”.

For the compound `Cc1cc2c3c(c1)C(c1ccccc1)=N[C@@H](NC(=O)c1ccncc1)C(=O)N3CC2`, the Potency result is “inactive”.

As for `CCCN(CCC)C(=O)Cc1c(-c2ccc(Cl)cc2)nc2ccc(Cl)cn12`, the Potency result is “inactive”.

For the compound `CC1(C)C(=O)NC(=O)NC1=O`, the Potency result was “inactive”.

Regarding `CCNC(=O)NC(=O)/C(C#N)=N/OC`, the Potency result is “inactive”.

Take `CCCCCCC(=O)CCCCCC/C=C/C[C@@H](O)[C@H](O)[C@@](N)(CO)C(=O)O`: the viability change, negative = cytotoxic is 2.93% [at 18.9 µM].

As to `CCCC(C)(COC(N)=O)COC(=O)NC(C)C` (centres undefined), the Potency result was “inactive”.

In the case of `Oc1ccc(Cl)cc1Cl`, the Potency result was “inactive”.

Take `C=CC1CC=CCC1` (centres undefined): the Potency result is “inactive”.

On to `c1cc[n+]2c(c1)-c1cccc[n+]1CC2`, for which the Potency result was “inactive”.

`Cc1cc(C)cc(C)c1`: the Potency result is “inactive”.

With `O=S(=O)(O)C(F)(F)C(F)(F)C(F)(F)C(F)(F)C(F)(F)C(F)(F)C(F)(F)C(F)(F)F`, the Potency result was “inactive”.

For the compound `C=CCOC(N)=O`, the Potency result is “inactive”.

`Cc1[nH]c(=O)n(C(C)(C)C)c(=O)c1Cl`: the Potency entry was “inactive”.

Consider `O=C(O)COc1ccc(Cl)cc1Cl`, for which the Potency result was “inactive”.

As for `Clc1ccccc1`, the Potency entry was “inactive”.

As to `CN(C)C(=O)Cl`, the Potency entry is “inactive”.

With `CCOC(=O)NC(C)(C)Cc1ccc(Cl)cc1`, the Potency result is “inactive”.

(Values after PubChem BioAssay (Tox21).)
